Source: PubChem BioAssay
Most compounds without a hit are left out; they make up all but 5.1% or so of the library.
CRFR2-BP ag: CRF-BP/CRF-R2 complex agonism. HEK293 CRF-R2/CRF-BP, calcium dye fluorescence (FLIPR); percent of saturating CRF peptide response. activation, % at 13.2 µM. 350,000 compounds, 0.46% hits;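 active = activation of at least 50%, plus an integration ratio under a set limit after plate pattern correction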;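 also: plate controls were neutral control wells without compound for no effect and CRF at EC100 for full effect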
NR3A LBD binder: modulators (binders) of human NR3A ligand-binding domain; NR3A LBD differential scanning fluorimetry, Tm shift; 0% = protein alone, 100% = glycine-bound protein; Tm shift relative to glycine control, % at 25 µM; 340,000 compounds, 2.5% hits;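 active = melting temperature shift of at least 10% of the positive control shift, at one fixed dose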
ANO1 activ: activates or potentiates the mouse TMEM16A chloride channel. Q8BHY3. HEK293 TMEM16A/YFP-H148Q/I152L, iodide quench fluorescence; active compounds read low. B-score at 10 µM. 340,000 compounds, 0.3% hits;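 active = fluorescence-ratio B-score plate-corrected deviation score at least 3 library SD below zero, with starting fluorescence score within 5 deviations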;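 also: channel opened by trigger with iodide after compound preincubation; score built on the fluorescence ratio of max minus min over baseline; more negative score means more quench and so TMEM16A activation or potentiation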
MPTP inh: inhibitors of mitochondrial permeability transition pore; isolated mouse mitochondria, Ca2+ swelling absorbance, 30 min; inhibition, % at 10 µM; 360,000 compounds, 1.4% hits;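 active = inhibition of 50% or more, scaled per plate between neutral and stimulator controls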;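 also: 0% = DMSO wells given calcium and 100% = 1 mM EGTA wells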
CRFR2-BP antag: CRF-BP/CRF-R2 complex antagonism | 350,000 compounds, 0.59% hits | HEK293 CRF-R2/CRF-BP, CRF-induced calcium fluorescence | inhibition, % at 11.8 µM;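 active = inhibition of the ligand-induced calcium signal above about 50% at the single tested concentration, limit read from the data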
ANO1 block: blocks the mouse calcium-activated chloride channel TMEM16A; Q8BHY3; HEK293 TMEM16A/YFP iodide influx fluorescence, ionomycin; normalized B-score (activity score, 25-100; higher = stronger inhibition) at 10 µM; 310,000 compounds, 1.2% hits; AID 588511;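 active = ratio plate-corrected score three or more library SD toward inhibition, starting fluorescence score within five deviations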;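 also: score derived from kinetic fluorescence span divided by baseline fluorescence per well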
MPTP counter: mitochondrial membrane potential, counter-screen; inhibition, % at 10 µM; 5,000 compounds, 78% hits; shares compounds with MPTP inh; isolated mitochondria, Rhodamine 123 fluorescence; in the data active = inhibition above about 22%;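 also: 0% = DMSO vehicle and 100% = positive control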
* marks the source's active call; other numbers are inactive results.

Screening COc1ccc(NC(=O)c2ccc3c(c2)S(=O)(=O)N=C2CCCCCN23)cc1S(N)(=O)=O returned CRFR2-BP ag -1, NR3A LBD binder 0, ANO1 activ inactive, MPTP inh -1 and CRFR2-BP antag 8.
`CCc1cc(=O)oc2cc(C)cc(OCC(=O)C(C)(C)C)c12` gave CRFR2-BP ag -9, NR3A LBD binder 0, ANO1 activ inactive, MPTP inh 1, CRFR2-BP antag -15 and ANO1 block inactive.
Screening CCCC(=O)NC(NC(=S)Nc1ccc(N=Nc2ccccc2)cc1)C(Cl)(Cl)Cl (stereo unspecified) returned CRFR2-BP ag -1, NR3A LBD binder 22*, ANO1 activ inactive, MPTP inh 103*, CRFR2-BP antag 15, ANO1 block inactive and MPTP counter 62*.
`O=C1Nc2ccccc2SC1c1ccccc1` (stereo unspecified) gave CRFR2-BP ag -3, NR3A LBD binder 1, ANO1 activ inactive, MPTP inh 0, CRFR2-BP antag -5 and ANO1 block inactive.
`Cc1nc(N2CCCCC2)c2c(C)c(C(=O)Nc3cccc(C(F)(F)F)c3)sc2n1` gave CRFR2-BP ag 1, NR3A LBD binder 5, ANO1 activ inactive, MPTP inh 84*, CRFR2-BP antag -30, ANO1 block inactive and MPTP counter 49*.
`Cc1nc2ccc(S(=O)(=O)Nc3cc(-c4nc5cccnc5s4)ccc3C)cc2s1` gave CRFR2-BP ag -3, NR3A LBD binder 2, ANO1 activ inactive, MPTP inh 0, CRFR2-BP antag -36 and ANO1 block inactive.
`COc1ccc(C(=O)/C(C#N)=N/Nc2ccccc2[N+](=O)[O-])cc1` gave CRFR2-BP ag 23, NR3A LBD binder 2, ANO1 activ inactive, MPTP inh 95*, CRFR2-BP antag 61*, ANO1 block inactive and MPTP counter 88*.
Screening NS(=O)(=O)c1ccc(CCNC(=O)CSc2nc3ccsc3c(=O)n2Cc2ccccn2)cc1 returned CRFR2-BP ag 0, MPTP inh 2 and CRFR2-BP antag 4.
Screening CC(=O)c1ccc(NC(=O)Nc2ccc(S(=O)(=O)N3CCCC3)cc2)cc1 returned CRFR2-BP ag 0, NR3A LBD binder 30*, ANO1 activ inactive, MPTP inh 80*, CRFR2-BP antag 9, ANO1 block inactive and MPTP counter 93*.
For FC(F)(F)c1cccc(N2CCN(C(=S)NC3CCCCC3)CC2)c1 the results were CRFR2-BP ag 1, NR3A LBD binder -1, ANO1 activ inactive, MPTP inh 81*, CRFR2-BP antag -26, ANO1 block inactive and MPTP counter 72*.
`CC(C(=O)Nc1ccc2c(c1)OCO2)c1ccc([N+](=O)[O-])cc1` (stereo unspecified) gave CRFR2-BP ag 18, NR3A LBD binder 0, ANO1 activ inactive, MPTP inh 1, CRFR2-BP antag 2 and ANO1 block inactive.
For CSc1cccc(NC(=S)Nc2ccc(F)cc2)c1 the results were CRFR2-BP ag -2, NR3A LBD binder 14*, ANO1 activ inactive, MPTP inh 73*, CRFR2-BP antag 3, ANO1 block inactive and MPTP counter 85*.
For COc1ccc(NC(=O)C2Cc3c(-c4ccccc4)ccnc3O2)cc1OC (stereo unspecified) the results were MPTP inh 59* and MPTP counter 85*.
CCOC(=O)c1ccc(NC(=S)NCc2ccccc2)cc1 was read as CRFR2-BP ag 9, NR3A LBD binder 2, ANO1 activ inactive, MPTP inh 89*, CRFR2-BP antag 15, ANO1 block inactive and MPTP counter 87*.
O=C(CSc1nc2c(c(C(F)(F)F)n1)CCc1ccccc1-2)NCc1ccco1 was read as CRFR2-BP ag -2, NR3A LBD binder -31, ANO1 activ inactive, MPTP inh 2, CRFR2-BP antag -13 and ANO1 block inactive.
Screening NS(=O)(=O)c1ccc(NCc2ccccc2OCc2ccccc2F)cc1 returned CRFR2-BP ag -2, NR3A LBD binder -16, ANO1 activ inactive, MPTP inh 5, CRFR2-BP antag 4 and ANO1 block inactive.
For O=C(Nc1cccc(Cl)c1)Nc1ccccc1C(=O)O the results were CRFR2-BP ag 0, NR3A LBD binder 4, ANO1 activ inactive, MPTP inh 3, CRFR2-BP antag 1 and ANO1 block inactive.
For C[C@H](CO)N1C[C@H](C)[C@H](CN(C)C(=O)Nc2ccccc2)OCc2cnnn2CCCC1=O the results were CRFR2-BP ag 0, MPTP inh 0 and CRFR2-BP antag 12.
Screening CN(c1ccc(C(=O)Nc2cccnc2)cc1)S(=O)(=O)c1ccc(Cl)cc1 returned CRFR2-BP ag 0, NR3A LBD binder 2, ANO1 activ inactive, MPTP inh 2, CRFR2-BP antag -12 and ANO1 block inactive.
Screening Cc1ccccc1CS(=O)(=O)c1nnc([C@H](CC(C)C)NC(=O)OC(C)(C)C)o1 returned CRFR2-BP ag 33, NR3A LBD binder 1, ANO1 activ inactive, MPTP inh 75*, CRFR2-BP antag -12, ANO1 block inactive and MPTP counter -3.
`CC(C)[C@H](N)C(=O)N[C@H]1CCC2C3CC=C4C[C@@H](O)CC[C@]4(C)C3CC[C@@]21C` (stereo partly specified) gave CRFR2-BP ag -1, MPTP inh 2 and CRFR2-BP antag -16.
`CCOC(=O)c1c(C)[nH]c(C(=O)N/N=C/c2ccc(Br)cc2)c1C` gave CRFR2-BP ag -1, NR3A LBD binder 5, ANO1 activ inactive, MPTP inh 99*, CRFR2-BP antag -57, ANO1 block inactive and MPTP counter 76*.
Screening COc1ccc(CCNC(=O)c2cc(-c3ccccc3O)n[nH]2)cc1OC returned CRFR2-BP ag 0, NR3A LBD binder -6, ANO1 activ inactive, MPTP inh 6, CRFR2-BP antag 9 and ANO1 block inactive.
Screening FC(F)(F)c1cnc(NNC(=S)Nc2ccccc2Cl)c(Cl)c1 returned CRFR2-BP ag 89*, NR3A LBD binder 9, ANO1 activ inactive, MPTP inh 55*, CRFR2-BP antag 19, ANO1 block inactive and MPTP counter 89*.
For Cc1ccc(O)c(-c2cc3ccccc3[nH]2)c1 the results were CRFR2-BP ag 0, NR3A LBD binder 22*, ANO1 activ inactive, MPTP inh 53*, CRFR2-BP antag -2, ANO1 block inactive and MPTP counter 49*.
